The campaign covered roughly 5,500 compounds. About 2,000 (36%) were called active. Another 18% or so got no clear call; they are omitted. Rule as the data show it: active = normalized growth mostly below about 0.91 (no sharp cut-off); inconclusive = no clear call, values can overlap the other calls; inactive = mostly above about 0.92. This is one part of the list.
Experiment: chemical genetic growth profiling, strain panel (AID 1159580);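 also: tested at 20 µM; growth read once vehicle control cultures reached saturation at 30 °C; 1 = growth at the plate median or of vehicle wells; lower values mean less growth of the strain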
Conditions: growth OD

Measured: normalized growth

CCOc1ccc(Cc2nccc3cc(OCC)c(OCC)cc23)cc1OCC
active: S. cerevisiae deletion strains, locus YKR001C, strain vps1, stronger effect = lower value 0.88 | S. cerevisiae deletion strains, locus YLR268W, strain sec22, stronger effect = lower value 0.873 | S. cerevisiae deletion strains, locus YLR418C, strain cdc73, stronger effect = lower value 0.772 | S. cerevisiae deletion strains, locus YNL307C, strain MCK1, stronger effect = lower value 0.875 | S. cerevisiae deletion strains, locus YPR163C, strain tif3, stronger effect = lower value 0.898
inactive: S. cerevisiae deletion strains, locus YJR075W, strain HOC1, stronger effect = lower value 0.92 | S. cerevisiae deletion strains, locus YKL009W, strain mrt4, stronger effect = lower value 0.969 | S. cerevisiae deletion strains, locus YKL068W, stronger effect = lower value 0.986 | S. cerevisiae deletion strains, locus YKL085W, strain MDH1 (second series), stronger effect = lower value 0.985 | S. cerevisiae deletion strains, locus YKL085W, strain MDH1, stronger effect = lower value 0.985 | S. cerevisiae deletion strains, locus YKL160W, strain elf1, stronger effect = lower value 0.98 | S. cerevisiae deletion strains, locus YKL190W, strain CNB1, stronger effect = lower value 0.98 | S. cerevisiae deletion strains, locus YKR026C, strain gcn3, stronger effect = lower value 0.975 | S. cerevisiae deletion strains, locus YKR091W, strain srl3, stronger effect = lower value 0.979 | S. cerevisiae deletion strains, locus YLL001W, strain dnm1, stronger effect = lower value 0.96 | S. cerevisiae deletion strains, locus YLL026W, stronger effect = lower value 0.984 | S. cerevisiae deletion strains, locus YLL041C, strain sdh2, stronger effect = lower value 0.975 | S. cerevisiae deletion strains, locus YLR027C, strain aat2, stronger effect = lower value 0.97 | S. cerevisiae deletion strains, locus YLR039C, strain RIC1, stronger effect = lower value 0.878 | S. cerevisiae deletion strains, locus YLR058C, strain SHM2, stronger effect = lower value 0.949 | S. cerevisiae deletion strains, locus YLR102C, strain apc9, stronger effect = lower value 0.978 | S. cerevisiae deletion strains, locus YLR113W, strain HOG1, stronger effect = lower value 1.02 | S. cerevisiae deletion strains, locus YLR221C, strain rsa3, stronger effect = lower value 0.982 | S. cerevisiae deletion strains, locus YLR258W, strain gsy2, stronger effect = lower value 0.968 | S. cerevisiae deletion strains, locus YLR262C, strain YPT6 (second series), stronger effect = lower value 0.871 | S. cerevisiae deletion strains, locus YLR262C, strain YPT6, stronger effect = lower value 0.861 | S. cerevisiae deletion strains, locus YLR320W, strain mms22, stronger effect = lower value 0.949 | S. cerevisiae deletion strains, locus YLR330W, strain CHS5, stronger effect = lower value 0.979 | S. cerevisiae deletion strains, locus YLR342W, strain FKS1 (second series), stronger effect = lower value 0.901 | S. cerevisiae deletion strains, locus YLR342W, strain FKS1, stronger effect = lower value 0.963 | S. cerevisiae deletion strains, locus YLR357W, strain rsc2, stronger effect = lower value 0.899 | S. cerevisiae deletion strains, locus YLR370C, strain arc18, stronger effect = lower value 0.977 | S. cerevisiae deletion strains, locus YLR371W, strain rom2, stronger effect = lower value 0.966 | S. cerevisiae deletion strains, locus YLR384C, strain iki3, stronger effect = lower value 0.989 | S. cerevisiae deletion strains, locus YML016C, strain PPZ1, stronger effect = lower value 0.973 | S. cerevisiae deletion strains, locus YML032C, strain rad52, stronger effect = lower value 0.943 | S. cerevisiae deletion strains, locus YML120C, strain ndi1, stronger effect = lower value 0.965 | S. cerevisiae deletion strains, locus YML124C, strain tub3, stronger effect = lower value 0.979 | S. cerevisiae deletion strains, locus YMR058W, strain fet3, stronger effect = lower value 0.967 | S. cerevisiae deletion strains, locus YMR078C, strain ctf18, stronger effect = lower value 0.957 | S. cerevisiae deletion strains, locus YMR125W, strain sto1, stronger effect = lower value 1.01 | S. cerevisiae deletion strains, locus YMR129W, stronger effect = lower value 0.984 | S. cerevisiae deletion strains, locus YMR205C, strain PFK2, stronger effect = lower value 0.938 | S. cerevisiae deletion strains, locus YMR223W, strain ubp8, stronger effect = lower value 0.971 | S. cerevisiae deletion strains, locus YMR231W, strain pep5, stronger effect = lower value 0.979 | S. cerevisiae deletion strains, locus YMR307W, strain GAS1, stronger effect = lower value 0.769 | S. cerevisiae deletion strains, locus YNL067W, strain RPL9B, stronger effect = lower value 0.935 | S. cerevisiae deletion strains, locus YNL071W, strain lat1, stronger effect = lower value 0.985 | S. cerevisiae deletion strains, locus YNL128W, strain TEP1, stronger effect = lower value 0.967 | S. cerevisiae deletion strains, locus YNL153C, strain GIM3, stronger effect = lower value 0.961 | S. cerevisiae deletion strains, locus YNL183C, strain NPR1, stronger effect = lower value 0.899 | S. cerevisiae deletion strains, locus YNL209W, strain ssb2, stronger effect = lower value 0.98 | S. cerevisiae deletion strains, locus YNL233W, strain BNI4, stronger effect = lower value 0.917 | S. cerevisiae deletion strains, locus YNL248C, strain rpa49, stronger effect = lower value 0.942 | S. cerevisiae deletion strains, locus YNL250W, strain rad50, stronger effect = lower value 0.98 | S. cerevisiae deletion strains, locus YNL271C, strain bni1, stronger effect = lower value 0.979 | S. cerevisiae deletion strains, locus YNL298W, strain CLA4, stronger effect = lower value 0.993 | S. cerevisiae deletion strains, locus YNL322C, strain KRE1 (second series), stronger effect = lower value 0.982 | S. cerevisiae deletion strains, locus YNL322C, strain KRE1, stronger effect = lower value 0.986 | S. cerevisiae deletion strains, locus YNR049C, strain mso1, stronger effect = lower value 0.965 | S. cerevisiae deletion strains, locus YNR052C, strain pop2, stronger effect = lower value 0.974 | S. cerevisiae deletion strains, locus YOL006C, strain TOP1, stronger effect = lower value 0.771 | S. cerevisiae deletion strains, locus YOL012C, strain htz1 1.53 | S. cerevisiae deletion strains, locus YOL147C, strain pex11, stronger effect = lower value 0.969 | S. cerevisiae deletion strains, locus YOR001W, strain rrp6, stronger effect = lower value 0.966 | S. cerevisiae deletion strains, locus YOR061W, strain CKA2, stronger effect = lower value 0.978 | S. cerevisiae deletion strains, locus YOR069W, strain VPS5, stronger effect = lower value 0.98 | S. cerevisiae deletion strains, locus YOR070C, strain gyp1, stronger effect = lower value 0.976 | S. cerevisiae deletion strains, locus YOR080W, strain dia2, stronger effect = lower value 0.977 | S. cerevisiae deletion strains, locus YOR083W, strain WHI5, stronger effect = lower value 0.95 | S. cerevisiae deletion strains, locus YOR106W, strain vam3, stronger effect = lower value 0.928 | S. cerevisiae deletion strains, locus YOR136W, strain idh2, stronger effect = lower value 0.974 | S. cerevisiae deletion strains, locus YOR144C, strain elg1, stronger effect = lower value 0.974 | S. cerevisiae deletion strains, locus YOR184W, strain ser1, stronger effect = lower value 0.899 | S. cerevisiae deletion strains, locus YOR231W, strain MKK1, stronger effect = lower value 0.978 | S. cerevisiae deletion strains, locus YOR265W, strain rbl2, stronger effect = lower value 0.993 | S. cerevisiae deletion strains, locus YOR270C, strain vph1, stronger effect = lower value 0.849 | S. cerevisiae deletion strains, locus YOR290C, strain snf2, stronger effect = lower value 0.974 | S. cerevisiae deletion strains, locus YOR316C, strain cot1, stronger effect = lower value 0.967 | S. cerevisiae deletion strains, locus YPL051W, strain arl3, stronger effect = lower value 0.948 | S. cerevisiae deletion strains, locus YPL055C, strain LGE1, stronger effect = lower value 0.906 | S. cerevisiae deletion strains, locus YPL078C, strain atp4, stronger effect = lower value 0.962 | S. cerevisiae deletion strains, locus YPL106C, strain sse1, stronger effect = lower value 0.999 | S. cerevisiae deletion strains, locus YPL240C, strain hsp82, stronger effect = lower value 0.991 | S. cerevisiae deletion strains, locus YPL241C, strain CIN2, stronger effect = lower value 0.984 | S. cerevisiae deletion strains, locus YPL256C, strain CLN2, stronger effect = lower value 0.963 | S. cerevisiae deletion strains, locus YPR119W, strain clb2, stronger effect = lower value 0.964 | S. cerevisiae deletion strains, locus YPR141C, strain kar3, stronger effect = lower value 0.974 | S. cerevisiae deletion strains, locus YPR167C, strain met16, stronger effect = lower value 0.97 | S. cerevisiae deletion strains, strain wtn01, stronger effect = lower value 0.924 | S. cerevisiae strains, strain wild type, stronger effect = lower value 0.961
